Inconclusive results are not listed. A call without a number means that no potency is given here. Activity calls are given as the source filed them. The call rests on the fitted dose curve; in most records, active means well fitted inhibition curve with a large enough effect; inconclusive means small, poorly fitted or top-dose-only effect; inactive means flat fitted curve, though single readings scatter.

The subject of this assay is CRL-7250. The assay is described as follows: qHTS assay to identify novel small-molecules to repurpose for Merkel cell carcinoma treatment (AID 1296009). Further: nearly all actives have a fitted effect of over 60% in size. Particulars: MCC and control cell lines, CellTiter-Glo viability, 72 h; series mostly up to 92 µM. In outline:
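After compound transfer in DMSO, plates were kept 72 hr at 37 degree celsius. Luminescent ATP signal from CellTiter-Glo served as viability measure, normalized against DMSO and no-cell controls.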
Background: Quantitative high-throughput screening tests each substance at several concentrations.
In the case of `COc1ccc(CNC(=O)c2cc(-c3cncc(C)c3)ncc2-c2nccs2)nc1OC`, the Potency result is “inactive”. As for `COc1ccc2cc(C(C)C(=O)Oc3ccc(C(N)=S)cc3)ccc2c1` (stereo not drawn), the Potency entry was “inactive”. With `CCc1nn(CCO)c(CC)c1Oc1cc(C#N)cc(C#N)c1` the entry was “inactive”. For `O=C1COc2nccc(-c3ccccc3F)c2CN1Cc1cc(C(F)(F)F)cc(C(F)(F)F)c1`, the Potency entry was “inactive”. Consider `Cc1ccc(Nc2nnc(-c3ccc([N+](=O)[O-])cc3)o2)cc1Cl`, for which the Potency result is “inactive”. As to H-DPPDPDRFYGMM-NH2, the Potency result was “inactive”.

Take `C[C@@H]1CC[C@H]2C(C)(C)[C@H](O)[C@H](O)C[C@]2(C)[C@@]12Cc1c(O)cc3c(c1O2)CNC3=O`: the Potency entry is “inactive”.

For `C=C(C(=O)OC)C1C(O)CC2(C)C(=O)CCC(O)(CO)C2C1O` (stereo not drawn), the Potency entry was “inactive”. Turning to `Cc1cc(C(=O)N2Cc3cnn(C)c3Nc3ccccc32)ccc1CNC(=O)N1CCN(Cc2cc(O)cc(O)c2)CC1`, the Potency result is “inactive”. In the case of `C[C@H]1CC[C@@H]2N(C1)C[C@@H]1[C@H]([C@@H](O)[C@H](O)[C@]3(O)[C@H]1C[C@@]14OC5(O)[C@@H](C[C@@H](O)[C@@H]31)[C@]4(C)CC[C@@H]5O)[C@]2(C)O` it was “inactive”; in that of `CC1CCC2(NC1)OC1C(=O)C3C4CCC5CC(O[C@@H]6O[C@H](CO)[C@@H](O)[C@H](O)[C@H]6O[C@@H]6O[C@@H](C)[C@H](O)[C@@H](O)[C@H]6O)CCC5(C)C4CCC3(C)C1C2C` (stereo partly drawn), “inactive”. In the case of `C[C@@H]1C[C@H]2OC(=O)[C@@]3(C)CCC[C@](C)(C23)[C@@]1(O)CCC1=CC(=O)OC1O` (stereo partly drawn) it was “inactive”. With `O=C(Cn1c2ccccc2c2nc3n(c(=O)c21)CCS3)N1CCCC1` the entry was “inactive”.

The record behind these values is PubChem BioAssay (NCATS).
